From PMC4336329 (PLoS ONE, 2015) come the findings set out here.

About 14,000 (4.5%) of roughly 310,000 compounds showed an effect of 50% or more. Effects have a minus sign here. Many of the other results were omitted from the sample, so strong results are more common in it than they were.
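Also: peak tail current of the secondary pulse compared with the same well before compound.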

Sequence of human ether-à-go-go-related gene (hERG) potassium channel (Q12809 whole entry, looked up): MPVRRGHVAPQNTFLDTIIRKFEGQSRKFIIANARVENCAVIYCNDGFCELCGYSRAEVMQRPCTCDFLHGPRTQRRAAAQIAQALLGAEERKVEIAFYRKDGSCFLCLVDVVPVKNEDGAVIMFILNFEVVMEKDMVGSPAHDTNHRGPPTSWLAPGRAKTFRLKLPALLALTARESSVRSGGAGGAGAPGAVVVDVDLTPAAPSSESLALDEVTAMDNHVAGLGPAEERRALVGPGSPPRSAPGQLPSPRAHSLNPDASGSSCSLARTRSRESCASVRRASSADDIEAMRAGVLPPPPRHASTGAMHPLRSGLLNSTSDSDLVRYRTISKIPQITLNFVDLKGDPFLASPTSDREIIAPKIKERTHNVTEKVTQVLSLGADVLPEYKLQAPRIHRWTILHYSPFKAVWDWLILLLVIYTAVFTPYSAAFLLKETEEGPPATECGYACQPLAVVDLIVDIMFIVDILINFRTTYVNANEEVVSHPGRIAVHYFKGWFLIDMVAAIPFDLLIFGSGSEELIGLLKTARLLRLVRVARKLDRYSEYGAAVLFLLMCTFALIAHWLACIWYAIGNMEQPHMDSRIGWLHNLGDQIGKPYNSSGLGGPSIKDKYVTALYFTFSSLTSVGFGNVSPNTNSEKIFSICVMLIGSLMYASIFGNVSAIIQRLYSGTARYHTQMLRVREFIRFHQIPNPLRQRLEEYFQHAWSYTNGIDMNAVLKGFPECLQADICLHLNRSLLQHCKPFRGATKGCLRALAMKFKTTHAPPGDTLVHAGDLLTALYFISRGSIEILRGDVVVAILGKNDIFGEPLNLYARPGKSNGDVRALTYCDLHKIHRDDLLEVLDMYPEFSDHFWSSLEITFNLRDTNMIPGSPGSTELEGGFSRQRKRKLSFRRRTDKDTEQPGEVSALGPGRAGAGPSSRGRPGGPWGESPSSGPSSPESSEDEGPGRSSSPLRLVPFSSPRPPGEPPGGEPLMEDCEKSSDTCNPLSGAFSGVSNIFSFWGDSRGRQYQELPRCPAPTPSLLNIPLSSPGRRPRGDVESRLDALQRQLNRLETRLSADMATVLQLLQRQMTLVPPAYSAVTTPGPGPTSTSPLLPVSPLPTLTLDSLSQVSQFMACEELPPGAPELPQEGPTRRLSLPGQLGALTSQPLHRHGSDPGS

This assay concerns the target human ether-à-go-go-related gene (hERG) potassium channel (human, UniProt Q12809). Kind of assay: primary screen, population patch clamp on CHO cells stably expressing hERG; higher = less effect of the substance.
For `CN(c1ccc(C(=O)NCc2ccco2)cc1)S(C)(=O)=O`, the “hERG current change (%, negative = inhibition) at 10uM” value was 5.87%. To `Cc1c(NC(=O)c2cccc(F)c2)c(=O)n(-c2ccccc2)n1C` belongs 20.5%. In the case of `CCOC(=O)C1CN(S(=O)(=O)c2ccccc2)c2cc(S(=O)(=O)CC)ccc2O1` (stereo not drawn) it was -23.3%; in that of `CC(C)(C)C(=O)Nc1c2c(nn1-c1ccc(F)cc1)CSC2`, 13.4%. Consider `CCN(CC)S(=O)(=O)c1ccc2c(c1)nc(SC(C)C(N)=O)n2-c1ccc(OC)cc1` (stereo not drawn), for which the “hERG current change (%, negative = inhibition) at 10uM” value was -51.7%. To `CN1CCN(CCCNC(=O)c2ccc(CS(=O)(=O)c3ccc(Br)cc3)o2)CC1` belongs -10.3%; to `CCc1noc(C)c1C(=O)N1CCCC(CCC(=O)NCc2ccc(F)c(F)c2)C1` (stereo not drawn), -0.135%. In the case of `O=[N+]([O-])c1cc(/C=N/O)ccc1Sc1ccccc1` it was 13.7%. For `COc1cccc(NC(=O)NC2CCN(Cc3nnnn3Cc3ccc(F)cc3)CC2)c1`, the “hERG current change (%, negative = inhibition) at 10uM” value was -53.2%. As to `C/C(=C1\SC(N2CCOCC2)=NC1=O)c1ccccc1`, the “hERG current change (%, negative = inhibition) at 10uM” value is -12.5%.

Turning to `COc1cccc(NC(=O)CCC2CCN(C(=O)c3cccc(NC(C)=O)c3)CC2)c1`, the “hERG current change (%, negative = inhibition) at 10uM” value is on record as -28.4%. Consider `CCN(CC)CCn1c(SCC(=O)Nc2cccc(OC)c2)nc2c(sc3ccccc32)c1=O`, for which the “hERG current change (%, negative = inhibition) at 10uM” value was -69.2%. To `CC(C)Cn1c(N)c(C(=O)COC(=O)c2cc(C(F)(F)F)nc3c(C(F)(F)F)cccc23)c(=O)n(C)c1=O` belongs 7.27%. As to `Cn1c(CN2CCCCC2)nc2cc(NC(=O)c3ccccc3Cl)ccc21`, the “hERG current change (%, negative = inhibition) at 10uM” value is recorded as -8.74%.

Consider `CCCC(C)NC(=O)COC(=O)c1ccc(Cl)c(S(N)(=O)=O)c1` (stereo not drawn), for which the “hERG current change (%, negative = inhibition) at 10uM” value is 8.02%. To `Clc1c2c(nc3ccccc13)CCC2` belongs 16.4%. With `CN(Cc1nc(Cc2cccc(C(F)(F)F)c2)no1)C1CC(C)(C)NC(C)(C)C1`, the “hERG current change (%, negative = inhibition) at 10uM” value amounted to -12.3%. To `Cc1c(C(=O)NCCc2ccccc2)oc2ccccc12` belongs 1.98%. Take `O=C(CSc1nnc(COc2ccc3c(c2)CCCC3)o1)Nc1ccc(F)cc1`: the “hERG current change (%, negative = inhibition) at 10uM” value is listed as 10.2%. To `O=C(CN1CCN(S(=O)(=O)c2ccc(Cl)c(Cl)c2)CC1)N1CCCCC1` belongs -53.5%; to `CCOc1cc(C(=O)N2CCC3(CC2)OCCO3)cc(OCC)c1OCC`, -12.5%; to `COc1cccc(-c2ccc(NC(=O)C3CCCN(Cc4cnc(C)s4)C3)cc2)c1` (stereo not drawn), 2.11%. On to `CCn1c(SCC(=O)Nc2nc(-c3ccccc3)cs2)nnc1-c1ccccc1`, for which the “hERG current change (%, negative = inhibition) at 10uM” value is given as -66.6%. In the case of `O=C(O)c1ccc(N2C(=O)CC(N3CCN(c4ccc(Cl)cc4)CC3)C2=O)cc1` (stereo not drawn), the “hERG current change (%, negative = inhibition) at 10uM” value came to 6.79%. In the case of `CC(C)C[C@H](NC(=O)N1CC(=O)Nc2ccccc21)C(=O)N[C@@H](Cc1ccccc1)C(=O)O` it was 13.2%; in that of `Cc1ccc(CS(=O)Cc2ccc(C(=O)NC3CCCCCC3)o2)cc1` (stereo not drawn), 8.98%. Take `COc1ccccc1C(CC(=O)Nc1ccc(C)c(C)c1)c1ccc(OC(C)C)cc1` (stereo not drawn): the “hERG current change (%, negative = inhibition) at 10uM” value is on record as 10.2%.

As for `O=C1C2CCCN2C(=O)N1CCCN1CCN(c2cccc(Cl)c2)CC1` (stereo not drawn), the “hERG current change (%, negative = inhibition) at 10uM” value is given as -2.8%. For `O=C(Nc1ccccc1F)c1ccc(CN2CCc3ccccc3C2)cc1`, the “hERG current change (%, negative = inhibition) at 10uM” value is 13.7%.

With `COCCNC(=O)/C(C#N)=C/c1cccc(/C=C(\C#N)C(=O)NCCOC)c1`, the “hERG current change (%, negative = inhibition) at 10uM” value worked out at 0.707%. To `O=S(=O)(NCC(c1cccnc1)N1CCN(c2ccc(F)cc2)CC1)c1cc(F)ccc1F` (stereo not drawn) belongs -65.8%; to `CCOC(=O)[C@@H]1[C@H]2COc3ccc(Br)cc3[C@H]2N2C(=O)N(c3ccc(Br)cc3)C(=O)[C@]12C`, 7.88%. To `CSc1cccc(NC(=O)CN(C2CCCCC2)S(C)(=O)=O)c1` belongs -7.59%. In the case of `O=C(O)C1CCN(C(=O)COc2ccc(Br)cc2)CC1` it was 38%; in that of `CCC(=O)N1CCN(c2ccc(NC(=O)c3cc4ccccc4o3)cc2Cl)CC1`, -67.7%. For `COc1ccc(OC)c(C2=Nn3c(nnc3-c3cc(C)[nH]n3)SC2)c1`, the “hERG current change (%, negative = inhibition) at 10uM” value turned out to be -19.7%.

Turning to `O=C(/C=C/c1cc(Br)ccc1F)Nc1cccnc1`, the “hERG current change (%, negative = inhibition) at 10uM” value turned out to be 14.6%.

As for `COc1ccc(/C=N/NC(=O)c2cc(-c3ccccc3OC(C)C)nc3ccccc23)cc1CN1CCOCC1`, the “hERG current change (%, negative = inhibition) at 10uM” value was -4.54%.

`CC(=O)c1ccc(OCC(O)CN2CCCC(C)C2)cc1.Cl` (stereo not drawn): the “hERG current change (%, negative = inhibition) at 10uM” value is -1.2%.

For the compound `Cc1ccc(S(=O)(=O)N(CC(=O)O)Cc2ccccc2F)cc1`, the “hERG current change (%, negative = inhibition) at 10uM” value is on record as 3.18%.

Regarding `CN(C)CCn1c(=O)n(C2CCCCC2)c(=O)c2c3c(sc21)CCCCC3`, the “hERG current change (%, negative = inhibition) at 10uM” value was -25.3%. In the case of `Cn1c(=O)n(Cc2ccco2)c(=N)c2c3c(sc21)CCC3` it was -64.8%; in that of `Cc1ccc(CS(=O)Cc2ccc(C(=O)NC3CCCCC3)o2)cc1` (stereo not drawn), 2.31%. To `CCOc1ccccc1N1CC(C(=O)N(C)Cc2cccnc2)CC1=O` (stereo not drawn) belongs 15%. In the case of `CCOC(=O)CC(=O)CSc1ccc2nnc(-c3ccc(F)cc3)n2n1`, the “hERG current change (%, negative = inhibition) at 10uM” value was determined as -23.4%.
